Results from PubChem BioAssay AID1047 (SRMLSC, 2008).
Out of some 1,500 compounds screened, about 1,400 (93%) were called active. The rule behind the calls is not given here. The set was probably picked from earlier hits. Not all results are given here. Measured potencies and affinities stand elsewhere.

Assay: growth suppression of PTEN-null colon cells, dose response, cell-based, HCT116 PTEN knockout (AID 1047)
Conditions: CellTiter-Glo, 60 h; series mostly up to 30 µM

outcome, inactive:
CN(C)S(=O)(=O)c1cccc(NC(=O)COC(=O)c2cccc(S(=O)(=O)N3CCc4ccccc4C3)c2)c1, CCOC(=O)c1[nH]c2ccc(OC)cc2c1NC(=S)N1CCN(c2ccccc2)CC1, Cc1cc(C)n(C(=O)CNc2ccc(C)c(C)c2)n1, O=C(NCc1ccco1)C1CCN(S(=O)(=O)Cc2ccccc2)CC1, COc1ccc(Nc2oc(COc3ccc(Cl)cc3)nc2C#N)cc1, COc1ccc(-c2cc(C(F)F)n3ncc(C(=O)n4ccnc4C)c3n2)cc1, COC(=O)C1=C(C)N(c2ccc(F)c(Cl)c2)C(=O)C1, COc1cc(SC#N)ccc1N=Cc1c(C)[nH]n(-c2cccc3ccccc23)c1=O, COc1ccccc1CN=Cc1[nH]c2ccc(Br)c(Cl)c2c1O, CCOC(=O)c1c(C2COc3ccccc3O2)csc1NC(=O)c1ccccc1 (centres undefined), O=C(CSc1ncnc2c1nnn2-c1ccc(F)cc1)NCC1CCCO1 (centres undefined), COC(=O)Nc1nc2c(s1)CCCC2, Cc1cc(C)c2c(=O)n(CC(=O)NCCCN3CCOCC3)sc2n1, CN1/C(=C\C(=S)NC(=O)c2ccc([N+](=O)[O-])cc2)C(C)(C)c2ccccc21, COc1ccc(NC(=O)CCCn2c(=O)c3sccc3n(Cc3ccccc3)c2=O)cc1, COC(=O)C1=C(C)N(Cc2ccco2)C(=O)N[C@@H]1c1cccc(C(F)(F)F)c1, CC(C)(C)c1ccc(CNc2ccc([N+](=O)[O-])cn2)cc1, Cc1cc(Nc2ccccc2)nn1C(=O)c1ccccc1, O=C(NCCOc1ccccc1)C(c1ccccc1)c1ccccc1, COc1ccc(C(=O)CCN2CCCCCC2)cc1, CCCCNS(=O)(=O)c1ccc2nc(-c3cccnc3)cc(C(=O)NC3CC3)c2c1, CCN(CC)S(=O)(=O)c1ccc(-c2nnc(SCc3nnc(-c4ccccc4)o3)o2)cc1, C=C1C(O)C[C@H]2C(=C)CCC3[C@H](OC(=O)[C@]3(O)CO)[C@@H]12 (some centres undefined), O=S(=O)(c1cccc2ccccc12)N1CCSC1, COCCn1c(=NC(=O)CSCC(=O)Nc2cc(C)on2)sc2cc(C(=O)OC)ccc21, O=C(CCNc1cc(Cl)cc(Cl)c1)c1ccco1, c1ccc(-c2cc3n(c2)CCc2ccccc2-3)cc1, [N-]=[N+]=NC1C[C@H](n2ccc(=O)[nH]c2=O)O[C@@H]1CO (some centres undefined), O=C(Nc1cccc(C(F)(F)F)c1)NC1CCCCC1
